Measurements from paper PMC7819943, “Rice protein-binding microarrays: a tool to detect cis-acting elements near promoter regions in rice”.
Over roughly 68,000 sequences, “fluorescence intensity (a.u.)” has its median near 9,100; the highest 2% begin near 16,000. What follows is part of a selection rich in the highest values, with near analogues and random picks from the rest.

Target: OsWRKY34 (Oryza sativa, UniProt Q0JBA9 1-250)
Test: protein-binding microarray (RPBM); PBS, 2% BSA, 51.3 ng/ul salmon testes DNA, 50 uM zinc acetate, 200 nM TF, 25 C, 1 h; high values mean tight binding
Details: protein: recombinant; tags: N-terminal polyhistidine and DsRed monomer fusion (pET32a); label: CyDye5-dUTP incorporated in the synthesized complementary strand; 3' TTTTT single-stranded linker to array surface; dsDNA, one strand shown
How it was run: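 Transcription factors were made in E. coli BL21-CodonPlus as N-terminal fusions to a polyhistidine tag and DsRed, then purified on Ni–NTA. After primer extension with Cy5-dUTP and blocking with 2% BSA, a custom Agilent array was exposed for 1 h at 25 °C to 200 nM protein in PBS, 2% BSA, salmon testes DNA and 50 µM zinc acetate. Washed arrays were scanned on an Axon 4000B, and the binding signal is per-feature fluorescence intensity in arbitrary units.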

Chain of OsWRKY34 (Q0JBA9 entry or part of it): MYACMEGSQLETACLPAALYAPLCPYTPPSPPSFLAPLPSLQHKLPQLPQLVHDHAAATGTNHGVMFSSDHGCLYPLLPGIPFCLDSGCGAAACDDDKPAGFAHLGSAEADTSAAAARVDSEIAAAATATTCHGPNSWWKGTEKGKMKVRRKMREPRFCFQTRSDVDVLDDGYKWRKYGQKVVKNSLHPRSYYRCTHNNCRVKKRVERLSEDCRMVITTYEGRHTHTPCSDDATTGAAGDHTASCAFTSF

Sequence	binding signal
ATTTGTTGTTTCATTTGTATTGTTTTGTGTTGGTTTATGTCGGAGTCACCTAGTGCAG	8940 fluorescence intensity (a.u.)
ACTCACAGAAAGCGTCGGGGCGGGTCTGGGAGGGCTTGCGCGGAGTCACCTAGTGCAG	9140 fluorescence intensity (a.u.)
TGTGGCGGGGAGGGAGGGAGGGAGAAGGGGCGGCGTGTTGCGGAGTCACCTAGTGCAG	16600 fluorescence intensity (a.u.)
GCACACATACACATACTGACAATGATGAGTTGATGACACACGGAGTCACCTAGTGCAG	8500 fluorescence intensity (a.u.)
TATATATATATATATATATATATATATATATATATATATCCGGAGTCACCTAGTGCAG	8650 fluorescence intensity (a.u.)
TAGTCTTTGTCGTTTCCATGTATAACTCTATTTATCTTTCCGGAGTCACCTAGTGCAG	12400 fluorescence intensity (a.u.)
GGAGGAGCGGTGCGTGGGGTCAGCGGCCGGCGGGAGGGCACGGAGTCACCTAGTGCAG	9670 fluorescence intensity (a.u.)
TGTTATATTTGTATTTGTGCTTTGCTTCTTCTAGGCTTTTCGGAGTCACCTAGTGCAG	8740 fluorescence intensity (a.u.)
AACGATTTGCATGTCATACAGATACATCACATTTCTTTCTCGGAGTCACCTAGTGCAG	8520 fluorescence intensity (a.u.)
CAAGTTATTGACTTTTGGTCATGATGTTACTATTCATCTTCGGAGTCACCTAGTGCAG	9120 fluorescence intensity (a.u.)
TAGTATTTTTTTCCTTGGTTTTGTTTCTATCTCCTCTGACCGGAGTCACCTAGTGCAG	9480 fluorescence intensity (a.u.)
TTAGCAAAAACATATCCTTTCTTGCCACACTACTAAGCCACGGAGTCACCTAGTGCAG	8160 fluorescence intensity (a.u.)
CACCTCCCCGCCCACCATTCCCACTTTCGCCCACACACACCGGAGTCACCTAGTGCAG	9570 fluorescence intensity (a.u.)
CGCGCGGTCGAGGAGGGTGGGGCCGCCGCGCTCACCTCCGCGGAGTCACCTAGTGCAG	8480 fluorescence intensity (a.u.)
GATTGGGTTGTTTGCGGGGCTAAGTTCCTAATTTTAATGACGGAGTCACCTAGTGCAG	11500 fluorescence intensity (a.u.)
GCGAGTGAGGAGGGGCGGCGCGCGGTGGCCGGCGGGTGAGCGGAGTCACCTAGTGCAG	8070 fluorescence intensity (a.u.)
GAGAAGAGGAGAGAGAGTGAGAGTGGGCGACAATTTTATCCGGAGTCACCTAGTGCAG	64200 fluorescence intensity (a.u.)
GCTTTGGTCGGTTGGGGTGGGCTGGATGCGCCTCCGCGCTCGGAGTCACCTAGTGCAG	17800 fluorescence intensity (a.u.)
TAATTACCTCTCTTTAGTTTTGGGGTATGTGTGCTTGGTTCGGAGTCACCTAGTGCAG	9680 fluorescence intensity (a.u.)
TTATAACATGTCATTAATAAAGGGCATTATGCAACTAATACGGAGTCACCTAGTGCAG	64200 fluorescence intensity (a.u.)
TTTGTGGGTGATGGTGGGTGGGAGTGGGATAGGGCGGCCCCGGAGTCACCTAGTGCAG	17000 fluorescence intensity (a.u.)
ACAAATCCTGGTCATTTCTTGACCGTATGAATTCTAGAAACGGAGTCACCTAGTGCAG	9650 fluorescence intensity (a.u.)

Sequence	binding signal
CTCACCGCGCCGCTCACCTCCTCAAGACCACCACCCACCACGGAGTCACCTAGTGCAG	9730 fluorescence intensity (a.u.)
CTTATCTCATTTTATCTCGGTTTTTGTTAACTTGTTTTTTCGGAGTCACCTAGTGCAG	18200 fluorescence intensity (a.u.)
GCCATATTATTTTTCCTTTGTCCTAATTAATGTTAGAAATCGGAGTCACCTAGTGCAG	9440 fluorescence intensity (a.u.)
TGTCGGTGTCGGTGGGCGGGGATTCGCGGTAGTGGTGGAACGGAGTCACCTAGTGCAG	19700 fluorescence intensity (a.u.)
TATATATATATATATATATATATATATATATGGTGGTGTTCGGAGTCACCTAGTGCAG	20500 fluorescence intensity (a.u.)
ATCCGTTGCCCTCGCTCCTATAACTGCGTTGACATGTCGCCGGAGTCACCTAGTGCAG	9550 fluorescence intensity (a.u.)
GGCGTTATATCTGGTTTTGTGGCTGAGGGAGGTAATTTAGCGGAGTCACCTAGTGCAG	11700 fluorescence intensity (a.u.)
AAGCCCAACGTGCTTCATCTCTTCTTCTATCTTATCTTCTCGGAGTCACCTAGTGCAG	8190 fluorescence intensity (a.u.)
GTGTAGGAGTAGTTAGGGTTGTTGCTTGTTGGAGGGAAAACGGAGTCACCTAGTGCAG	9460 fluorescence intensity (a.u.)
TGTGATAGGCTTCAATGTTTAATCTCACCATCGATTGTTACGGAGTCACCTAGTGCAG	9500 fluorescence intensity (a.u.)
ATATTTGGTTTTTTTTCGTACTTTTTTTCGCCCGGTTTTTCGGAGTCACCTAGTGCAG	20800 fluorescence intensity (a.u.)
GTTTATAAACTTAGTCAAACTTGAAACAGTTTGACTTTGACGGAGTCACCTAGTGCAG	12400 fluorescence intensity (a.u.)
TTTTAAGTATAATTTCTCTATAATTTGACAATGTGGTGCTCGGAGTCACCTAGTGCAG	8550 fluorescence intensity (a.u.)
CATGTCCAACTTTAATTGTTCGTCTTTTTTTTGAAAAAACCGGAGTCACCTAGTGCAG	8630 fluorescence intensity (a.u.)
GTGCTAAAAAGTCAACGGTGTCAAATATTTAGAAATGAAGCGGAGTCACCTAGTGCAG	21200 fluorescence intensity (a.u.)
GATTTGTATTGGTTTTAATAGTAGGGGAATTTCTATACCTCGGAGTCACCTAGTGCAG	8140 fluorescence intensity (a.u.)
CTTGTGGATTTCGTTCGAGTTCTTGTGGTTTTGGATCGGGCGGAGTCACCTAGTGCAG	9590 fluorescence intensity (a.u.)
CTATACTCACCCACTTGCCAATTTGCCATTGCCAACACCTCGGAGTCACCTAGTGCAG	9100 fluorescence intensity (a.u.)
CTTCCCATGGCTTTTACTCTCCACTCGAAATCTCGTAACACGGAGTCACCTAGTGCAG	11100 fluorescence intensity (a.u.)
TACCGTCGTGCTCCATCAATTCCATCTCCACGTGTTATTGCGGAGTCACCTAGTGCAG	10900 fluorescence intensity (a.u.)
AGTTTCAGTAGCCTCGCCGATCGACTTGCCACACCGCCGTCGGAGTCACCTAGTGCAG	9260 fluorescence intensity (a.u.)
